TDP1 cell CPT – DT40-hTDP1 cell growth loss with CPT | AID 686979 | chicken DT40 Tdp1-/-;hTDP1 cells + 20 nM CPT, ATP luminescence, 48 h | 12% of 420,000 active | Potency, µM (top dose mostly 46.2 µM), hits mostly inhibitors; also: nearly all actives have a fitted effect of over 55% in size
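Cell growth measured by CellTiter-Glo luminescence after a minimum 48 h, 37 C compound exposure with 20 nM CPT in Tdp1-knockout DT40 cells stably expressing hTDP1, seeded 400/well; qHTS titration format.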
KB-3-1 cytotox – kills parental KB-3-1 adenocarcinoma cells | KB-3-1 viability, CellTiter-Glo ATP luminescence, 72 h | Potency, µM (series often up to 46.1 µM), most hits filed as cytotoxic | 1.4% of 400,000 active | AID 1347075; also: nearly all actives have a fitted effect of over 60% in size
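Parental KB-3-1 adenocarcinoma cells in phenol-red-free DMEM with 10% FBS were pin-treated with compounds at several concentrations, incubated 72 h at 37 °C, and viability read by CellTiter-Glo luminescence; concentration-effect curves were fitted after normalization.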
HT1080-NT tox – kills 2HG-producing HT-1080-NT fibrosarcoma cells; HT-1080-NT fibrosarcoma viability, CellTiter-Glo ATP luminescence, 48 h; Potency, µM (series often up to 46.1 µM), usual class: cytotoxic; 1.6% of 360,000 active; AID 686970;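 also: NT is the 2HG producing partner of a matched IDH1 knockdown line; nearly all actives have a fitted effect of over 55% in size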
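750 cells/well, RPMI + 5% FBS; 2 h settle, compound pin-transfer, 48 h at 37 degrees C. CellTiter-Glo 10 min RT, luminescence. Normalized to DMSO and media-only wells.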
KB-V1 MDR tox – kills drug-selected multidrug resistant KB-V1 cells | KB-V1 MDR cells viability, CellTiter-Glo, 72 h | Potency, µM (highest dose often 46.1 µM), actives largely listed as cytotoxic | 3.4% of 400,000 active | AID 1347076; also: nearly all actives have a fitted effect of over 60% in size
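Readout: CellTiter-Glo luminescence, 10 min after addition. Cells: KB-V1 MDR subline, 72 h at 37 degrees C with compound. Analysis: corrected, normalized data fitted to concentration-effect curves.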
HT1080 IDH1KD tx – HT-1080 IDH1 knockdown cell toxicity (counter line). HT-1080 IDH1 knockdown viability, ATP luminescence, 48 h. Potency, µM (titrated, usually from 46.1 µM), actives largely listed as cytotoxic. 2% of 360,000 active
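In this qHTS, HT-1080 cells depleted of IDH1 are exposed for 48 h at 37 °C to compound titrations. Toxicity is scored from CellTiter-Glo luminescence, with DMSO as full viability and medium alone as none.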
TDP1 cell noCPT – qHTS for Inhibitors of human tyrosyl-DNA phosphodiesterase 1 (TDP1): qHTS in cells in absence of CPT. Potency, µM (top dose mostly 46.2 µM), actives largely listed as inhibitors. DT40 Tdp1-/- hTDP1 cells, no CPT, ATP luminescence, 48 h. 15% of 420,000 active. AID 686978, 2013; also: nearly all actives have a fitted effect of over 55% in size
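Compound effects on proliferation are scored in DT40 Tdp1-/-;hTDP1 cells in the absence of CPT. ATP levels (CellTiter-Glo luminescence) are recorded after a ≥48 hr, 37 °C incubation.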
Numbers stand for hits; - = inactive; ? = inconclusive; . = no result shown; [ ] = remark or other dose. Shown are actives, neighbours in structure and some others; about 19% of the full set was active somewhere. Calls follow the shape of the dose curve; as a rule, active = well fitted curve in the direction sought with a large enough effect; inconclusive = small, poorly fitted or top-dose-only effect, or another doubt; inactive = no such curve, though single readings can be large; an effect the other way counts as inactive or inconclusive.

SMILES	TDP1 cell CPT	KB-3-1 cytotox	HT1080-NT tox	KB-V1 MDR tox	HT1080 IDH1KD tx	TDP1 cell noCPT
C(=N\Nc1nncc2ccccc12)/c1ccccn1	2.31µM	?	?	-	5.17µM	2.91µM
O=C1CC(/C=C/c2ccc(Cl)cc2)=Nc2ccccc2N1	?	?	?	?	-	15µM
Cc1ccc(C)c(CN2CCN(c3ncccn3)CC2)c1	-	-	-	-	-	-
COc1ccccc1C1CN(Cc2c(C)nn(C)c2Cl)Cc2ccccc2O1 (configuration not stated)	-[9.04 µM]	.	.	.	.	-
CC1(C(=O)Nc2ccc3c(c2)OCCO3)CCC(=O)N1CCc1c[nH]c2ccccc12 (configuration not stated)	-	-	-	?	-	-
CCOC(=O)C1(CCOc2ccccc2)CCN(Cc2ccc(O)c(Cl)c2)CC1	16µM	-	-	-	-	13µM
Cc1ccc(S(=O)(=O)N2C[C@@H]3[C@H]4CC[C@H](C4)[C@@H]3[C@@H](C)[C@@H]2c2cn(Cc3ccccc3)c3ccc(F)cc23)cc1	21µM	-	-	-	-	21µM
O=C(Oc1cccc(/C=N/NC(=O)c2ccccn2)c1)c1ccc([N+](=O)[O-])cc1	-	-	-	-	-	?
CCOC(=O)C1=C(C)N(c2ccccc2)C(=O)/C1=C\c1ccc(O)c(OC)c1	-	-	-	-	?	?
Cc1cc(/C=C(\C#N)C(=O)O)c(C)n1CC1CCCO1 (configuration not stated)	?	-	-	-	-	21µM
COc1ccc(-c2[nH]ncc2C(=O)NCc2ccccc2C)cc1	-	.	.	.	.	-
O=C(CN1C(=O)C2CC=CCC2C1=O)NCC(=O)Nc1ccc(F)c(F)c1 (configuration not stated)	-	-	-	-	-	-
COc1ccc([C@H]2/C=C\CN(S(=O)(=O)c3cccc4cccnc34)[C@@H](C)C(=O)N2Cc2ccc(F)cc2)cc1	18.4µM	-	-	-	-	14.6µM
CCN1C(=O)[C@H]2[C@@H](c3ccc(C(F)(F)F)cc3)N[C@]3(CCCN(Cc4ccc(OC)cc4)C3=O)[C@H]2C1=O	20.6µM	-	-	-	-	10.3µM
O=C(NCCCN1CCOCC1)c1ccc(CSc2ccc(Cl)cc2)cc1	25.9µM	?	18.4µM	?	?	20.6µM
Cc1ccc(C)c(OCCn2cc(/C=C(\C#N)C(=O)NCC3CCCO3)c3ccccc32)c1 (configuration not stated)	?	?	-	-	-	?
CSc1nnc2c(n1)OC1(Nc3ccccc3-2)C(=O)Nc2ccccc21 (configuration not stated)	?	-	-	-	-	16µM
O=C(C1CCCCN1S(=O)(=O)c1ccc(F)cc1)N1CCN(c2ccccc2F)CC1 (configuration not stated)	-	-	-	?	-	?
CCOC(=O)c1c(C)[nH]c(C)c1S(=O)(=O)N1CCN(c2ccccc2OC)CC1	-	.	.	.	.	-
CCOc1ccc2nc(NCCCNS(=O)(=O)c3ccc(F)cc3)c(C#N)cc2c1	-	18.4µM	-	-	-	?
Cc1cc(C)c2nc(NCc3ccccc3O)sc2c1	?	-	-	-	-	-
CCCOc1ccc(C(=O)NNC(=O)CCNC(=O)c2ccco2)cc1OC	-	-	-	-	-	-
Cc1ccc(S(=O)(=O)N2CCN(C(=O)COC(=O)CCOc3ccc(C(C)(C)C)cc3)CC2)cc1	12µM	-	-	-	-	10µM
Cc1ccc(Cn2cc(CCC(=O)NCc3ccccc3F)c3ccccc32)cc1	-	.	.	.	.	-
COc1ccc(C(=O)N/N=C/c2ccc(N(C)c3ccccc3)cc2)cc1	?	-	-	-	-	23µM
SMILES	TDP1 cell CPT	KB-3-1 cytotox	HT1080-NT tox	KB-V1 MDR tox	HT1080 IDH1KD tx	TDP1 cell noCPT
CC(C)c1ccc(Nc2cc(C(=O)NCCCN(C)Cc3ccccc3)c3ccccc3n2)cc1	9.2µM	.	.	.	.	?
CC(C)CC(=O)Nc1ccc(C(=O)COC(=O)Cc2n[nH]c(=O)c3ccccc23)cc1	-	-	-	?	-	-
Cc1cccc(C)c1-n1nnnc1C1(C)CCC(=O)N1c1ccc(N2CCOCC2)cc1 (configuration not stated)	?	-	-	-	-	?
COc1ccc(NC(=O)CSCc2ccc(C)cc2)cc1	?	-	-	-	-	?
CN(c1ccc(OCC(=O)NC2CCC(O)CC2)cc1)S(=O)(=O)c1ccc(Cl)cc1 (configuration not stated)	?	-	-	-	-	13µM
O=C(CN1CCN(C/C=C/c2ccccc2)CC1)Nc1cc([N+](=O)[O-])ccc1Cl	?	?	-	23µM	-	26µM
CCC1CN(C(=O)Nc2cccc3c2CCCC3)c2ccccc2O1 (configuration not stated)	?	.	.	.	.	16µM
Cc1ccc(-c2nc(CN(C)C3CCOC3)c(C)o2)s1 (configuration not stated)	-	-	-	-	-	-
CC(=O)NC1=NN(C(C)=O)C(C)(c2ccccc2)S1 (configuration not stated)	5.8µM	8.2µM	2µM	7.3µM	7.1µM	5.8µM
NCCc1nnc(SCC(=O)c2ccc(Cl)cc2)o1	-	-	-	-	-	?
Cc1ccc(C)c(CN2CCC3(CCC(CNC(=O)c4ccnn4C)O3)CC2)c1 (configuration not stated)	-	.	.	.	.	-
CC(C)C(=O)c1cc2c(cc1NC(=O)c1ccccc1F)OCCO2	?	-	.	-	.	?
O=C(CC1N=C2c3ccccc3N=C(SCC(=O)Nc3ccccc3F)N2C1=O)NCc1ccc2c(c1)OCO2 (configuration not stated)	?	-	.	-	.	?
COCc1cc(C)nc2c1C(=O)NC(c1ccc(Br)cc1)N2Cc1ccccc1 (configuration not stated)	?	-	.	-	.	?
CC(/C=N/NC(=O)c1ccc(Cn2cc([N+](=O)[O-])cn2)o1)=C\c1ccccc1	-	-	-	-	-	-
NS(=O)(=O)c1ccc(N=Nc2cc3ccccc3c(C(=O)O)c2O)cc1	0.398µM	-	.	-	.	1.12µM
O=C1OC(c2ccccc2)=C/C1=C/N1CCOCC1	?	-	-	-	-	16.4µM
CCCCc1nc2sc3c(=O)n(N)cnc3c2c2c1CCCC2	-	-	-	-	-	?
O=C(CSc1c2c(nc3ccc(Cl)cc13)CCCC2)N1CCN(c2ccc(Cl)cc2)CC1	11.6µM	.	.	.	.	16.4µM
COc1ccc(Oc2ncc3ncc(=O)n(Cc4cccs4)c3n2)cc1	?	.	.	.	.	23.1µM
CC(C)c1ccc(NC(=O)C2CCCN2S(=O)(=O)c2ccc3nc(-c4ccccc4)[nH]c3c2)cc1 (configuration not stated)	10µM	.	.	.	.	7.3µM
COC(=O)N/N=C(\C)c1ccc(OC(F)F)cc1	-	-	-	?	-	-
